Read-out in assay [1]: Tissue plasminogen activator (tPA), PLAT (gene 5327)
In words: BSK_BE3C_tPA: BioMAP Diversity Plus: BE3C Assay for Tissue plasminogen activator (tPA) Biomarker Activity (AID 2283041).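 On outcome: tPA level quantified by ELISA one day after compound addition.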 Particulars: primary human bronchial epithelial cells; actives raise or lower the signal. The method in brief: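 Primary human bronchial epithelial cells in the BE3C system, exposed to compound for 24 h. tPA was quantified by ELISA; DMSO served as baseline, with gain or loss of signal fitted. Cytotoxicity checked in parallel cultures by SRB total-protein staining.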

Read-out in assay [2]: Interleukin-8 (IL8), CXCL8 (gene 3576)
In words: BSK_CASM3C_IL8: BioMAP Diversity Plus: CASM3C Assay for Interleukin-8 (IL8) Biomarker Activity (AID 2283042).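 Further: IL-8 protein level quantified by ELISA.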 The following applies: primary human coronary artery smooth muscle cells; actives raise or lower the signal.

Read-out in assay [3]: Human Leukocyte Antigen - DR isotype (HLADR), HLA-DRA (gene 3122)
In words: BSK_CASM3C_HLADR: BioMAP Diversity Plus: CASM3C Assay for Human Leukocyte Antigen - DR isotype (HLADR) Biomarker Activity (AID 2283043).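 Further: cell-surface HLA-DR protein level quantified by ELISA.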 Particulars: primary human coronary artery smooth muscle cells; actives raise or lower the signal.

Read-out in assay [4]: Macrophage colony-stimulating factor (MCSF), CSF1 (gene 1435)
In words: BSK_CASM3C_MCSF: BioMAP Diversity Plus: CASM3C Assay for Macrophage colony-stimulating factor (MCSF) Biomarker Activity (AID 2283044).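 Further: M-CSF protein amount quantified by ELISA after 24 h exposure.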 The following applies: primary human coronary artery smooth muscle cells; actives raise or lower the signal.

Read-out in assay [5]: Low-density lipoprotein receptor (LDLR), LDLR (gene 3949)
In words: BSK_CASM3C_LDLR: BioMAP Diversity Plus: CASM3C Assay for Low-density lipoprotein receptor (LDLR) Biomarker Activity (AID 2283045).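 Further: LDLR protein level on the cell surface quantified by ELISA.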 Particulars: primary human coronary artery smooth muscle cells; actives raise or lower the signal.

Read-out in assay [6]: Monocyte Chemoattractant Protein-1 (MCP1), CCL2 (gene 6347)
In words: BSK_CASM3C_MCP1: BioMAP Diversity Plus: CASM3C Assay for Monocyte Chemoattractant Protein-1 (MCP1) Biomarker Activity (AID 2283046).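 Further: MCP-1 level quantified by ELISA 24 h after dosing.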 Particulars: primary human coronary artery smooth muscle cells; actives raise or lower the signal.

A short description of assay [7]: BSK_CASM3C_Proliferation: Cell Proliferation Assessment in the BioMAP Diversity Plus: CASM3C Assay (AID 2283047).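 Further: sulforhodamine B total protein stain as relative cell number at 560 nm; sub-confluent cells exposed 48 h before staining; fitted both ways against DMSO so gain or loss of cell number.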 The following applies: primary human coronary artery smooth muscle cells.
Read-out in assay [8]: Monokine induced gamma interferon (MIG), CXCL9 (gene 4283)
In words: BSK_CASM3C_MIG: BioMAP Diversity Plus: CASM3C Assay for Monokine induced gamma interferon (MIG) Biomarker Activity (AID 2283048).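 Further: MIG protein level measured by ELISA.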 Particulars: primary human coronary artery smooth muscle cells; actives raise or lower the signal.

Read-out in assay [9]: serum amyloid A (SAA), SAA1 (gene 6288)
In words: BSK_CASM3C_SAA: BioMAP Diversity Plus: CASM3C Assay for serum amyloid A (SAA) Biomarker Activity (AID 2283049).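 Further: SAA protein level quantified by ELISA.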 The following applies: primary human coronary artery smooth muscle cells; actives raise or lower the signal.

Assay [10] in a line: BSK_CASM3C_SRB: Viability Assessment in the BioMAP Diversity Plus: CASM3C Assay (AID 2283050). Particulars: primary human coronary artery smooth muscle cells.

“And” between values parts separate entries of the source, which are not always exact repeats. Equal entries are not always repeated. The source holds several records for some structures; these can differ, active in one and inactive in another. The source made the active and inactive calls. How the source made its calls: active means hit-call score of the fitted dose curve at least 0.9, where 1 is the maximum; inactive means score below 0.9.

One may read the AC50 as the concentration at which the activity in the assay is half-maximal. Take `COc1cc(C=O)ccc1OC(=O)C(C)C`: the result in assay [1], in assay [2], in assay [3], in [4], in assay [5] and in assay [6] was inactive. Further, the result in assay [7], in assay [8], in [9] and in [10] was inactive. The results for the concentration at half-maximal activity (AC50) in assay [4] and in assay [5] were 2.86 µM (active) and 0.15 µM (active), respectively.
As to `CNC[C@H](O)c1cccc(O)c1`, the result in assay [1], in [2], in assay [3], in assay [4], in assay [5] and in [6] was inactive. The result in assay [7], in assay [8], in assay [9] and in assay [10] was inactive.
On to `OC[C@H]1O[C@H](O[C@]2(CCl)O[C@H](CCl)[C@@H](O)[C@@H]2O)[C@H](O)[C@@H](O)[C@H]1Cl`, for which the outcome in assay [1], in [2], in assay [3], in assay [4], in assay [5] and in assay [6] was inactive. The result in assay [7], in assay [8], in assay [9] and in assay [10] was inactive.
On to `CCCCCCCCCC=O`, for which the outcome in assay [1], in assay [2], in assay [3], in [4], in [5] and in assay [6] was inactive. The outcome in assay [7], in assay [8], in assay [9] and in assay [10] was inactive.
For the compound `C=C(C)C(=O)O[C@H]1C[C@@H]2CC[C@@]1(C)C2(C)C`, the AC50 was 20 µM (active) in assay [1]; 22.3 µM (active) in assay [2]; 8.32 µM (active) in [3]; 7.53 µM (active) in assay [4]; 12.4 µM (active) in assay [6]; 23.5 µM (active) in assay [7]. The AC50 in [8] was 27.1 µM (active); in [10], 13.2 µM (active). The result in assay [5] and in assay [9] was inactive.
Regarding `CCCCCCCCC=O`, the result in assay [1], in [2], in assay [3], in assay [4], in assay [5] and in [6] was inactive. For the same compound, the result in assay [7], in [8], in assay [9] and in assay [10] was inactive.
For the compound `CCCCCCCCCCCCCCCCCC(=O)OCC(CC)CCCC` (stereo not drawn), the result in assay [1], in [2], in assay [3], in assay [4], in assay [5] and in [6] was inactive. In addition, the result in [7], in [8], in [9] and in [10] was inactive.
Regarding `c1ccc2sc(SN(C3CCCCC3)C3CCCCC3)nc2c1`, the result in assay [1], in [2], in [3], in assay [4], in assay [5] and in [6] was inactive. Further, the result in [8], in assay [9] and in [10] was inactive. Besides, the concentration at half-maximal activity (AC50) in assay [7] was 0.117 µM (active).
As to `CC1COc2ccccc2N1C(=O)C(Cl)Cl` (stereo not drawn), the half-maximal activity concentration (AC50) in assay [1] is 3.04 µM (active); in [3], 2.96 µM (active); in assay [4], 0.0828 µM (active); in assay [7], 8.84 µM (active); in [10], 5.64 µM (active). The result in assay [2], in assay [5], in assay [6], in assay [8] and in assay [9] was inactive.
With `O=C1CCCCCCCCCCCCCCO1`, the AC50 in assay [1] was 12.7 µM (active); in assay [2], 36.8 µM (active); in [3], 28.4 µM (active); in assay [4], 29 µM (active); in assay [5], 30 µM (active); in [6], 31 µM (active). Moreover, the AC50 in assay [7] was 20 µM (active); in assay [8], 32.6 µM (active); in assay [9] it was 29.8 µM (active); in [10], 30.9 µM (active).
On to `NCCNCCN`, for which the outcome in assay [1], in assay [2], in assay [3], in [4], in [5] and in [6] was inactive. The result in [7], in assay [8], in [9] and in assay [10] was inactive.
With `N#Cc1ccc(CC(=NNC(=O)Nc2ccc(OC(F)(F)F)cc2)c2cccc(C(F)(F)F)c2)cc1`, the outcome in assay [1], in assay [2], in assay [3], in assay [4], in assay [5] and in assay [6] was inactive. Further, the result in assay [7], in [8], in assay [9] and in assay [10] was inactive.
As for `Cc1cc(C2(c3cc(C)c(O)cc3C)OS(=O)(=O)c3ccccc32)c(C)cc1O`, the result in assay [1], in [2], in [3], in [4], in [5] and in assay [6] was inactive. The outcome in assay [7], in assay [8], in [9] and in [10] was inactive.
Regarding `CC(=O)OCCC(C)CC(C)(C)C` (stereo not drawn), the outcome in [1], in assay [2], in [3], in assay [4], in assay [5] and in assay [6] was inactive. The result in assay [7], in [8], in assay [9] and in assay [10] was inactive. In [3], the half-maximal activity concentration (AC50) is 5 µM (active).
As for `Nc1cc([N+](=O)[O-])ccc1O`, the outcome in assay [1], in assay [2], in assay [3], in assay [4], in assay [5] and in assay [6] was inactive. Besides, the result in assay [7], in assay [8], in [9] and in assay [10] was inactive. Also, in assay [3], the AC50 was 11.8 µM (active).
Regarding `CC(=O)/C=C/C1=C(C)CCCC1(C)C`, the result in assay [1], in assay [2], in assay [3], in assay [4], in assay [5] and in assay [6] was inactive. The outcome in assay [7], in assay [8], in [9] and in assay [10] was inactive.
For the compound `O=C(O)c1ccc([N+](=O)[O-])cc1`, the result in assay [1], in assay [2], in [3], in [4], in assay [5] and in assay [6] was inactive. Further, the result in assay [7], in [8], in [9] and in assay [10] was inactive.
Consider `CC(=O)O[C@]1(C(C)=O)CC[C@H]2[C@@H]3C[C@H](C)C4=CC(=O)CC[C@]4(C)[C@H]3CC[C@@]21C`, for which the result in assay [1], in assay [3], in assay [4], in [7], in [8] and in [10] was inactive. The concentration at half-maximal activity (AC50) in assay [2] is 0.0082 µM (active); in [5], 14.7 µM (active); in [6], 0.604 µM (active); in assay [9], 0.0082 µM (active).
For the compound `CN(CCOc1ccc(CC2SC(=O)NC2=O)cc1)c1ccccn1` (stereo not drawn), the result in assay [1], in assay [2], in assay [3], in [4], in [6] and in assay [7] was inactive. Moreover, the result in assay [8], in [9] and in assay [10] was inactive. The AC50 in [5] was 4.98 µM (active).
As for `CCc1c(C)cc(N)c(CC)c1N`, the result in [1], in [2], in [3], in assay [4], in [5] and in [6] was inactive. Further, the result in [7], in assay [8], in assay [9] and in assay [10] was inactive.
As for `CC(=O)[C@H]1CC[C@H]2[C@@H]3CC=C4C[C@@H](O)CC[C@]4(C)[C@H]3CC[C@]12C`, the outcome in assay [1], in assay [2], in assay [3], in assay [4], in assay [5] and in assay [6] was inactive. Besides, the outcome in assay [7], in assay [8], in assay [9] and in assay [10] was inactive. Moreover, the AC50 is 1.86 µM (active) in assay [5], 10.9 µM (active) in assay [6] and 6.96 µM (active) in assay [7].
As for `C=C[Si](OCC)(OCC)OCC`, the result in [1], in assay [2], in assay [3], in [4], in assay [5] and in [6] was inactive. The outcome in assay [7], in assay [8], in [9] and in assay [10] was inactive.
Regarding `CCCCC(CC)COC(=O)/C=C\C(=O)OCC(CC)CCCC` (stereo not drawn), the outcome in assay [1], in assay [2], in assay [3], in assay [4], in [5] and in [6] was inactive. Moreover, the result in assay [7], in assay [8], in assay [9] and in [10] was inactive.
`COC(=O)c1ccc(C)cc1`: the result in [1], in [2], in assay [3], in assay [4], in assay [5] and in assay [6] was inactive. In addition, the result in [7], in [8], in assay [9] and in [10] was inactive.
For `C[C@H]1C[C@@H]2[C@H]([C@@H](O)C[C@@]3(C)[C@H]2CC[C@]3(O)C(=O)CO)[C@@]2(C)C=CC(=O)C=C12`, the outcome in assay [1], in assay [3], in assay [5], in [6], in [7] and in assay [8] was inactive. The outcome in [10] was inactive. The concentration at half-maximal activity (AC50) was 471 nM (active) and 1.18 µM (active) in [2]; 0.15 µM (active) in assay [4]; 4.62 µM (active) in assay [6]; 0.15 µM (active) in assay [9].

The values are drawn from PubChem BioAssay (EPA / NIEHS).
